Hits are enriched below; roughly 2.2% of the tested compounds scored in any of these assays.
IEC-6 tox – IEC-6 cytotoxicity, counter-screen for KLF5 inhibitors | luminescence viability | inhibition, % at 5 µM | 290,000 tested, 0.78% active; in the data active = inhibition above about 22%
Ba/F3 V617F tox – reduce viability of Ba/F3 cells dependent on JAK2V617F; Ba/F3 EpoR-JAK2V617F viability, ATP luminescence; inhibition, % at 5.6 µM; 220,000 tested, 1.1% active; AID 1446;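 active = inhibition above the campaign mean plus 3 SD over all tested compounds, cut at about 24% in these data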;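 note: cytokine-independent growth of Ba/F3 cells driven by EpoR plus mutant JAK2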
KLF5 inhibitor – kruppel-like factor 5 inhibition | DLD-1 KLF5 promoter-luciferase reporter, luminescence | inhibition, % at 5 µM | AID 1700 | 290,000 tested, 0.23% active;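 active = inhibition above a per-plate limit of that plate's mean compound inhibition plus 3 SD, cut at about 60% in these data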;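 note: higher means less KLF5 promoter-driven luciferase light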
APP 5UTR inh – APP translation inhibition. inhibition, % at 2 µM. SH-SY5Y APP 5'UTR-luciferase reporter, luminescence. 190,000 tested, 0.82% active;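 active = inhibition above a set limit, derived from the sample mean plus 3 SD, cut at about 45% in these data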
BaF3 parental – parental Ba/F3 viability inhibition as JAK2V617F counter-screen | 220,000 tested, 1.1% active | AID 1486 | inhibition, % at 5.6 µM | CellTiter-Glo ATP luminescence;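 active = inhibition above a per-campaign cutoff, the mean inhibition of all tested compounds plus 3 SD, cut at about 27% in these data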
aSyn UTR inh – 5' untranslated region of α-synuclein, MLPCN primary screen; alpha-synuclein 5'UTR reporter, inhibitor activity; inhibition, % (tested at 7.5 µM); 300,000 tested, 0.82% active; AID 1813; in the data active = inhibition above about 60%;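 note: H4 neuroglioblastoma cells stably carrying SNCA 5'UTR luciferase fusion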
Numbers stand for hits; – = inactive; ? = inconclusive; · = no result shown.

SMILES	IEC-6 tox	Ba/F3 V617F tox	KLF5 inhibitor	APP 5UTR inh	BaF3 parental	aSyn UTR inh
COC(=O)Cn1c2ccc(Cl)cc2c2nc(C)sc21	–	–	–	·	–	–
CC(C)CN(C(=O)COC(=O)C1=COCCO1)c1c(N)n(Cc2ccccc2)c(=O)[nH]c1=O	·	·	·	·	·	–
COc1cccc(N2CC(=O)N(c3cccc(OC)c3)CC2=O)c1	–	–	–	–	–	–
CCCN(CC(=O)Nc1ccccc1OC)C(=O)c1cc(-c2cccs2)nn1-c1ccccc1	·	·	·	·	·	–
O=C(NCC1CCCO1)c1cccc(S(=O)(=O)NCc2ccccc2)c1 (stereo unspecified)	–	–	–	–	–	–
NS(=O)(=O)c1cccc(NS(=O)(=O)c2ccc3ccccc3c2)c1	–	·	–	·	·	–
N#Cc1ccc(N/N=C/c2cn(-c3ccccc3)nc2-c2ccccc2)c([N+](=O)[O-])c1	–	–	–	75.3	–	–
Cc1sc2ncn(CC(=O)N3CCOCC3)c(=O)c2c1-c1ccccc1	–	–	–	–	–	–
CCOC(=O)C1=C(C)N=C(SC)N(C)C1c1ccccc1 (stereo unspecified)	–	–	–	–	–	–
O=S(=O)(Nc1nc2ccccc2nc1N1CCc2ccccc2C1)c1ccc(Cl)cc1	–	–	–	–	–	86.2
O=C1NC(=Nc2ccc(O)cc2)S/C1=C\C=C\c1ccco1	–	75	–	·	61	–
O=C(N/N=C/c1c(O)ccc2ccccc12)c1ccc[n+](CCO)c1	–	–	–	–	–	–
CSc1nc(Cc2ccccc2)cc(=O)[nH]1	–	–	–	–	–	–
O=C(C[N+]1(CC#Cc2ccccc2)CCCCC1)c1ccc(Cl)cc1	–	–	–	–	38	–
Cc1ccc(NC(=O)CN2CCOCC2)cc1C	–	·	–	·	·	–
CCCOC(=O)C1NC(=O)N2C(C(=O)OCCC)C(C)(C)S[C@H]12 (stereo partly specified)	·	·	·	·	·	–
CCOc1ccc(Nc2nc3cc(S(=O)(=O)N(CC)CC)ccc3o2)cc1	–	–	–	–	–	78
Cc1cc(NO)c(C(C)C)cc1N=O	–	51	–	–	45	–
COc1cc2c(cc1OC)-c1cc3ccc4c(c3c[n+]1CC2)OCO4	–	49.4	–	–	57.4	–
Cc1ccc(C(=O)Nc2cccc(C(=O)O)c2)cc1	–	–	–	–	–	86.9
O=C(Cc1ccc(Cl)cc1)Nc1ccc(-c2cc3ccccc3oc2=O)c(Cl)c1	48	56	–	86	65	96
CC(C)(C)c1cc(Cl)c(O)c(NC(=S)NC(=O)c2cccnc2)c1	–	–	–	–	–	79.6
CCOC(=O)C(CC)/C(C)=N\NC(=O)c1ccccc1O (stereo unspecified)	–	–	–	52	–	93
Cc1cc(N2CCN(Cc3cn(C)nc3-c3ccccc3F)CC2)cc(C)n1	28	–	–	81	–	91
CC1CC(c2ccccc2)NS(=O)(=O)O1 (stereo unspecified)	–	·	–	·	·	–
SMILES	IEC-6 tox	Ba/F3 V617F tox	KLF5 inhibitor	APP 5UTR inh	BaF3 parental	aSyn UTR inh
Cc1cc(NC(=O)c2ccccc2)c(Cl)cc1N	–	–	–	·	–	64
COc1cc(CN2CCN(CC#Cc3ccccc3)CC2CCO)cc(OC)c1 (stereo unspecified)	–	·	–	·	·	–
COc1cccc(CNC(=O)c2ccc(NC(=O)C3=CSCCO3)cc2)c1	–	·	–	·	·	–
COc1ccc(NC(=O)c2cn(-c3ccccc3)nc2-c2ccncc2)cc1	–	–	–	–	–	–
CCCCCOc1ccc(NC(=O)C(=O)NCCCn2ccnc2)cc1	–	–	–	–	–	63
Cn1c(=O)[nH]c2cc3ccccc3cc21	–	–	–	–	–	62
CC(OC(=O)CSc1ccc([N+](=O)[O-])cc1)C(=O)NCc1ccccc1 (stereo unspecified)	·	·	·	·	·	–
CC(C)=CCC/C(C)=C/CC(C)(C)CNCCN1CCNCC1	–	–	–	–	–	–
CCN1/C(=C/C(C)=C/c2sc3ccccc3[n+]2CC)Sc2ccccc21	–	100	–	67	75	100
O=C(C[N+]1(CC#Cc2ccccc2)CCCCC1)c1ccccc1	–	25	–	–	34	–
CSc1nnc(C)c(=O)n1COC(=O)/C=C/c1ccc2c(c1)OCO2	–	–	–	–	–	–
O=C(Nc1cc(S(=O)(=O)N2CCOCC2)ccc1-n1cncn1)c1ccc(Cl)cc1	–	–	–	·	–	–
COc1cc(C2C(C#N)=C(N)Oc3cc(N(C)C)ccc32)cc2c1OCO2 (stereo unspecified)	–	–	–	97	–	–
CC(=O)N(C)c1ccc(OCC(O)Cn2c(C)nc3ccccc32)cc1 (stereo unspecified)	–	29	–	–	42	–
CC1Sc2n(c3ccccc3[n+]2C)N=C1c1ccccc1 (stereo unspecified)	–	98.9	–	–	74.5	–
COc1ccc(/C=C2\SC(=S)N(CCCC(=O)Nc3ccc(O)cc3)C2=O)cc1	–	–	–	·	–	78
O=C(Nc1cnn(Cc2c(Cl)cccc2Cl)c1)C(c1ccccc1)c1ccccc1	–	–	–	77.8	–	–
O=C(c1ccc(N2CCOCC2)cc1[N+](=O)[O-])N1CCOCC1	–	–	–	–	–	–
CCOc1ccc(N(CC(=O)Nc2ccccc2C)S(=O)(=O)c2c(C)noc2C)cc1	62.7	78.2	–	65.9	53.5	?
Cc1ccc(-c2cn(-c3ccccc3)c3[n+]2CCCS3)cc1	–	77	–	–	67	–
NNc1ccc2c(C(F)(F)F)cc(C(F)(F)F)nc2n1	–	–	–	–	–	–
Cc1ccc(C23CC4CC(CC(C(=O)N5CCN(C)CC5)(C4)C2)C3)cc1	–	–	–	·	–	–
CN1C(=CC=C2C=C(I)C(=O)C(I)=C2)C(C)(C)c2ccccc21	–	–	–	·	33	·
CCOc1ccc(NC(=O)CC)cc1	–	–	–	–	–	–
C=CCOC(=O)c1[nH]c2c(c1C)C(=O)CC(c1cc(OC)c(OC)c(OC)c1)C2 (stereo unspecified)	–	41	–	–	44	–
SMILES	IEC-6 tox	Ba/F3 V617F tox	KLF5 inhibitor	APP 5UTR inh	BaF3 parental	aSyn UTR inh
Cc1cc(C)cc(N(CCC#N)C(=O)COC(=O)c2nc3nc(C)cc(C)n3n2)c1	·	·	·	·	·	–
Cc1ccc(OCCC(=O)OCC(=O)NC(=O)NC2CCCC2)cc1	·	·	·	·	·	–
c1ccc2c(c1)cnc1ccccc12	–	–	–	·	–	–
Cc1ccc(C(C)C)c(OCc2ccc(C(=O)N/N=C/c3ccc(C(=O)O)cc3)cc2)c1	–	–	–	·	–	–
Cc1c(C(=O)NCc2ccc3c(c2)OCO3)oc2ccc(Br)cc12	–	–	–	–	–	–
CC1CN(CC(=O)NCc2ccc(Cl)cc2)CC(C)O1 (stereo unspecified)	–	·	–	·	·	–

Screens from PubChem BioAssay.
